TRPV1 potentiator = enhances activation of the human vanilloid receptor TRPV1; actives 0.02% (n = 320,000); potentiation, % at 8.33 µM; Q8NER1; TRPV1-expressing cells, Fluo-8 calcium influx, capsaicin EC20 potentiation; in the data active means potentiation above about 80%; inconclusive means between about 30% and that limit; further: 0% is about no effect
Target sequence (Q8NER1 whole entry, looked up): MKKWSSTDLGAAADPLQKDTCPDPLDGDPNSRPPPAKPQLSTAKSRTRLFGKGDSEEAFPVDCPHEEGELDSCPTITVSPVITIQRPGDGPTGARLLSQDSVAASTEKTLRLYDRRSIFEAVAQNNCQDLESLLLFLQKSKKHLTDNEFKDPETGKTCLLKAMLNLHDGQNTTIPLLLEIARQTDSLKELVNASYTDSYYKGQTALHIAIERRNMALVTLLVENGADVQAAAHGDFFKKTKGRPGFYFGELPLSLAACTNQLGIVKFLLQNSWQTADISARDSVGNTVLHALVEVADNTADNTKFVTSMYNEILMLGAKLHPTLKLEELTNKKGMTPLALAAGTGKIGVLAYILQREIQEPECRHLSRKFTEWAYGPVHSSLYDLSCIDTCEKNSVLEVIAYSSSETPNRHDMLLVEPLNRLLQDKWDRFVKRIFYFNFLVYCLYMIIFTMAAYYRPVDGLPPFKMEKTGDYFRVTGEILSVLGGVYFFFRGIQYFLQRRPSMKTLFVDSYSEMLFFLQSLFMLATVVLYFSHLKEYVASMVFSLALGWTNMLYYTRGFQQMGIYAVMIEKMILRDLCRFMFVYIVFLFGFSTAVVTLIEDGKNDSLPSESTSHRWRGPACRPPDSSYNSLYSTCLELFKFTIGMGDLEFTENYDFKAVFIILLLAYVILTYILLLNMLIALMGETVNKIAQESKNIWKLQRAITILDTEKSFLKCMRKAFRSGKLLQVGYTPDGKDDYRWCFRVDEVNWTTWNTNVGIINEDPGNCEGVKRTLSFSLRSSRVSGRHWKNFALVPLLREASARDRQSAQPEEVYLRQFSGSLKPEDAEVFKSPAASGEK
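Fluo-8 calcium influx in TRPV1-expressing cells, kinetic read (ex 480/em 520 nm). Compound added and read 3 min for agonist activity, followed by capsaicin at EC20 final and 2 min further read for enhancement.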
TRPV1 ag = human TRPV1 agonism | activation, % at 8.33 µM | Q8NER1 | TRPV1-expressing cells, Fluo-8 calcium influx, agonist mode | AID 540275 | actives 0.19% (n = 320,000); in the data active means activation above about 80%; inconclusive means between about 30% and that limit; further: 0% is about no effect
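Cells expressing TRPV1 were dye-loaded with Fluo-8 and read kinetically: 10 s baseline, 3 min after compound (agonist portion), then 2 min after EC20 capsaicin (allosteric enhancer portion). Calcium-bound dye fluorescence at 480/520 nm.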
RORg inh = ROR gamma (mouse) transcription inhibition | Drosophila S2 Gal4-RORgamma UAS-luciferase reporter, 20 h | Potency, µM (series often up to 53.6 µM), for inactives: at the top dose activity change, negative = inhibition, hits mostly inhibitors | actives 5.4% (n = 310,000); further: potency means the concentration at half of the fitted maximal effect; on the % scale 0 is the no-effect control and ±100 the full control effect; nearly all actives have a fitted effect of over 60% in size
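Drosophila S2 cells stably expressing Gal4-DBD/mouse RORγ fusion under metallothionein promoter plus UAS-luciferase; compound 1 h, then 700 uM CuSO4 induction for 20 h at ambient temperature; inhibition read as reduced luminescence.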
uPA surface inh = cell surface uPA generation inhibition; cell surface uPA generation assay, qHTS; Potency, µM (highest dose often 38.3 µM), for inactives: at the top dose activity change, negative = inhibition, actives largely listed as inhibitors; actives 0.31% (n = 330,000); AID 540303; active means well fitted inhibition curve with a large enough effect; inconclusive means small, poorly fitted or top-dose-only effect; inactive means no such curve, though single readings can be large or run the other way; tested in mouse RAW 264.7 cells; further: potency means the concentration at half of the fitted maximal effect; on the % scale 0 is the no-effect control and ±100 the full control effect; nearly all actives have a fitted effect of over 55% in size
Gal4-VP16 FLuc = counter-screen for ROR gamma inhibitors: Gal4-VP16 reporter | Drosophila S2 Gal4-VP16 UAS-luciferase, luminescence, 20 h | Potency, µM (doses to about 53.6 µM), for inactives: at the top dose activity, negative = inhibition, hits mostly inhibitors | actives 3.5% (n = 310,000) | AID 2546;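 further: Gal4-VP16 expression switched on by copper sulfate through the metallothionein promoter; potency means the concentration at half of the fitted maximal effect; on the % scale 0 is the no-effect control and ±100 the full control effect; nearly all actives have a fitted effect of over 50% in size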
* marks the source's active call; other numbers are inactive results; ? = inconclusive; / = no result shown; [ ] = remark or other dose. Rows were chosen to be rich in hits. Some 5.8% of all compounds tested hit in one or more screens of this group. Unless noted, the call rests on the fitted dose curve; in most records, active means well fitted curve in the direction sought with a large enough effect; inconclusive means small, poorly fitted or top-dose-only effect, or another doubt; inactive means no such curve, though single readings can be large; an effect the other way counts as inactive or inconclusive.

SMILES	TRPV1 potentiator	TRPV1 ag	RORg inh	uPA surface inh	Gal4-VP16 FLuc
C=CSc1sc(Cl)c(N2CCOCC2)c1[N+](=O)[O-]	-8.2	4.2	-10.2%	-6.1%	-17.2%[10 µM]
O=C(NNC(=S)NC(=O)c1ccc(Br)cc1)c1cccc([N+](=O)[O-])c1	-8.9	8.4	14.1µM*	8.5%	?
Cc1cc(S(=O)(=O)N2CCOCC2)ccc1OCC(=O)Nc1ccccc1F	4.9	0.2	-28.0%	-0.6%	-1.3%
COc1ccc(/C=C/C(=O)NC(=S)N2CCN(C)CC2)cc1	7.7	0.2	5.62µM*	-4.0%	?
O=C(CNC(=O)c1ccccc1Cl)c1ccccc1	10.4	0.1	8.91µM*	-7.0%	-25.0%
O=C(Cc1csc(Nc2nc(=S)[nH]c3ccccc23)n1)N1CCN(c2cccc(C(F)(F)F)c2)CC1	-5.1	2.1	0.631µM*	-2.5%	7.08µM*
COc1cc(OC)cc(-c2cc3nc(C)c(CCC(=O)NC(C)CCc4ccco4)c(C)n3n2)c1 (stereo unspecified)	-0.7	-9.0	?	-5.5%	-18.1%
COc1ccc(C(C)=O)cc1CSc1nnc(-c2ccccc2O)n1-c1ccccc1	12.3	6.9	2.82µM*	/	-12.7%
CCCCC(=O)NC(=S)NNC(=O)CC#N	1.5	-3.1	?	8.9%	-0.2%
Cc1cc(C#N)c(C)n1-c1cc(S(=O)(=O)N2CCOCC2)ccc1N1CCCC1	4.8	4.2	0.8%	5.2%	18.0%
Cc1cc(NC(=O)/C=C/c2cccc(F)c2)n(-c2nc3ccccc3[nH]2)n1	-0.2	?	1.58µM*	-2.7%	2.82µM*
N#Cc1cccc(NC(=O)COC(=O)c2cccc(N3C(=O)c4ccccc4C3=O)c2)c1	11.5	-0.4	?	3.4%	-6.8%
CC12C=C(/C=C/c3ccc(F)cc3)C(C)(C1)C(c1ccc(F)cc1)CC2=O (stereo unspecified)	/	/	0.9%[10 µM]	/	1.7%[10 µM]
CC(C)(C)c1ccc(/C=C/C(=O)c2ccc(NC3=NCCCS3)cc2)cc1	-1.1	-4.6	?	-8.6%	5.62µM*
COc1ccc(/C=C/C(=O)c2ccc(C)s2)cc1	/	/	-38.1%	/	17.1%
S=C(NCC1CCCO1)Nc1ccc(Cl)c(Cl)c1 (stereo unspecified)	-14.1	26.1	3.55µM*	1.2%	?
COc1ccccc1Nc1nc(N)nc(CN2CC(C)CC(C)C2)n1 (stereo unspecified)	9.5	0.0	8.91µM*	-1.6%	-0.6%[10 µM]
Brc1cc2c(cc1/C=N/Nc1nc(N3CCCCC3)nc(N3CCCCC3)n1)OCO2	5.8	10.2	1.78µM*	/	-6.5%
CC(=O)C(Sc1nc(NC(C)(C)C)nc(N(C)C)n1)C(C)=O	1.7	27.7	6.31µM*	-4.4%	14.1µM*
Cc1cc(C)c2sc(NC(=O)C3=COCCO3)nc2c1	0.8	?	0.794µM*	-6.6%	5.62µM*
CS(=O)(=O)N(CC(=O)N1CCN(Cc2ccc3c(c2)OCO3)CC1)Cc1ccc(Cl)cc1	-15.8	1.1	-20.0%	/	10µM*
CCOC(=O)c1cnc2c(OC)cccc2c1N1CCN(c2ccc(OC)cc2)CC1	15.2	-14.9	-5.2%	-6.8%	2.24µM*
CC(=O)OC1CC[C@]2(C)C(CC[C@@]3(C)C2C(=O)C=C2C4C(C)C(C)CC[C@@]4(C(=O)O)CCC23C)C1(C)C (stereo partly specified)	/	/	0.631µM*	/	-7.8%
C=C1SC(Nc2c(C)cccc2C)=NC12CCCCC2	-17.2	9.4	3.98µM*	6.0%	2.24µM*
CCOC(=O)C(=N/O)/C(C)=N/NC(=O)C(=O)Nc1cc(Cl)ccc1Cl	12.0	-0.1	11.2µM*	-0.6%	22.4µM*
SMILES	TRPV1 potentiator	TRPV1 ag	RORg inh	uPA surface inh	Gal4-VP16 FLuc
CC(C)(C)S(=O)(=O)c1cnc2c(-c3ccc(Cl)cc3)cnn2c1N	-12.2	4.7	2.82µM*	2.2%	-9.9%
COc1cc(O)c(C(=O)c2ccccc2)cc1O	/	/	12.6µM*	/	?
CC(C)CCOc1cccc(OCC(=O)O)c1	-4.1	-0.4	11.2%	2.5%	5.5%
O=c1cc(-c2ccccc2)[nH]n1-c1ccccc1	/	/	/	-0.2%	/
Cc1ccc(OCC(=O)Nc2cccc(O)c2)cc1C	-3.6	-1.8	-3.1%	-0.2%	-10.8%
COc1ccc(Cn2c(CCC(=O)Nc3ccc(C)c(C)c3)nc3cccnc32)cc1	-18.2	-2.5	-4.5%	2.1%	-9.9%
Cc1cc(O)c(/C=N/OCc2ccc(Cl)cc2Cl)c(=O)o1	7.0	-0.3	12.6µM*	-5.3%	?
COc1cc(OC)c(/C=N/n2c(C3CCCCC3)n[nH]c2=S)c(OC)c1	-1.1	8.8	-34.8%	-0.2%	-2.2%
CC(NC(=O)COC(=O)C1(C)CC1(Cl)Cl)c1ccccc1 (stereo unspecified)	-7.9	7.5	/	15.7%	/
CC1CC(C)CN(S(=O)(=O)N2CCC(C(=O)NCc3ccco3)CC2)C1 (stereo unspecified)	17.7	12.4	23.6%	-3.3%	0.6%
CCC(C)(C)C1CCC2(CC1)NC(=O)N(CC(=O)N1CCN(S(=O)(=O)c3cc(C)ccc3C)CC1)C2=O (stereo unspecified)	-3.9	2.4	/	1.1%	/
CCCC(=O)N(Cc1cc(=O)[nH]c2ccccc12)c1cccc(C)c1	-13.6	-2.0	-2.0%	-3.1%	-1.6%
COc1ccc(C2CC2/C(=N/O)c2ccccc2)cc1 (stereo unspecified)	-4.6	3.0	21.7%	-3.0%	-2.3%
Cc1ccc(S(=O)(=O)/N=C2\C=C(Nc3cccc(C(=O)O)c3)C(=O)c3ccccc32)cc1	8.7	-2.2	15.8µM*	0.1%	?
CCc1nnc(NC(=O)CSc2nnc(-c3ccccc3O)n2-c2ccc(C)cc2C)s1	-19.6	-1.1	1.58µM*	-8.2%	?
O=C(NC(=S)NCCc1ccccc1)c1ccccc1	-16.0	?	5.62µM*	/	?
CN(Cc1cccs1)C(=O)CN1CCN(S(=O)(=O)c2ccc3c(c2)OCCCO3)CC1	-8.9	12.4	/	-1.1%	/
S=C1CCSc2ccc(Cl)cc2N1	6.9	0.9	3.98µM*	1.8%	10µM*
CC(C)c1ccc(NC2CCCN(C(=O)c3ccnc(Cl)c3)C2)cc1 (stereo unspecified)	-12.4	90.9*	9.4%	5.3%	-6.5%
COc1ncnc(OC)c1S(=O)(=O)Nc1ccc(C(F)(F)F)cc1	7.3	-2.4	-2.7%	5.9%	1.0%
N/C(=N\c1nc2ccccc2o1)NC(=O)/C=C/c1ccccc1	0.7	6.9	-42.0%	-5.9%	-20.3%
S=c1[nH]nc(-c2cccs2)n1C1CCCCC1	?	-7.4	0.0%	5.8%	-10.4%
COc1ccc(-c2csc3nc(-c4ccccc4OC)oc(=O)c23)cc1	-3.0	-0.6	11.2µM*	-17.2%	-19.1%
Cc1cccc(N2CCN(C(=O)Cn3nc(C)n4cccc4c3=O)CC2C)c1 (stereo unspecified)	-45.6	1.6	-13.8%	-0.8%	0.9%
COCCC(=O)N1CCC(Oc2ccc(C(=O)N3C[C@@H]4CCC[C@H]3C4)cc2)CC1	-0.8	3.3	1.5%	10.2%	-1.4%
CCC(C)(C)NC(=S)Nc1ccc(-c2nc3ccc(C)cc3s2)cc1	-9.0	-9.9	8.3%	-3.2%	-15.5%
Cc1cccc(C)c1NC(=S)N(Cc1cccs1)C1CCCC1	10.7	3.9	?	0.7%	?
